HEK293 cAMP cs: qHTS Assay for Agonists of the Thyroid Stimulating Hormone Receptor: Activators of Intracellular cAMP Concentrations in Parental HEK 293; parental HEK293 CNG cAMP sensor, membrane potential fluorescence; 73,000 compounds, 2.5% hits; Potency, µM (doses to about 57.1 µM), inactives show at the highest dose activation, most hits filed as activators; AID 938, 2007; also: % of control where 0% means no effect; nearly all actives have a fitted effect of over 55% in size
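Parental HEK 293 cells stably expressing a cAMP-gated CNG channel were loaded with membrane potential dye containing 100 uM RO 20-1724 for 60 min. Compound added for 30 min; depolarization read as fluorescence intensity at 590 nm.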
Casp7 inh: qHTS Assay for Allosteric/Competitive Inhibitors of Caspase-7 | AID 889, 2007 | 75,000 compounds, 0.02% hits | P55210 | Potency, µM (titrated, usually from 57.5 µM), without a hit: at the top dose activity change, negative = inhibition, most hits filed as inhibitors | recombinant caspase-7, Ac-DEVD-AFC fluorescence rate; active = well fitted inhibition curve with a large enough effect in the main read-out, with a control signal flat, not every such curve was filed as active; inconclusive = small, poorly fitted or top-dose-only effect, or a change in a side signal; also: % of control where 0% means no effect
PK Bst: Pyruvate Kinase; purified pyruvate kinase, luminescence ATP production; ribose 5-phosphate activator present at AC10; Potency, µM; 51,000 compounds, 1.2% hits; in the data active = potency below about 11 µM; inconclusive = mostly about 12 µM to 25 µM;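 the screen sought inhibitors and activators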;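 also: scaled between full activation by ribose 5 phosphate and full inhibition by luteolin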
GBA activity: Glucocerebrosidase. purified enzyme, resorufin glucoside fluorescence (screen aimed at inhibitors), 20 min. Potency, µM. 48,000 compounds, 1.1% hits; in the data active = potency below about 15 µM; inconclusive = mostly about 16 µM to 33 µM;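 also: the screen sought inhibitors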
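Wild-type enzyme at 0.2 nM final in 50mM citric acid/KH2PO4, 10mM sodium taurocholate, 0.01% tween-20, pH 5.9, with resorufin beta-D-glucopyranoside at 30 uM final. Compounds titrated, 20 min at RT, red fluorescence read; AC50 from titration.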
TSHR ag: qHTS Assay for Agonists of the Thyroid Stimulating Hormone Receptor; AID 926, 2007; Thyrotropin receptor (Homo sapiens), P16473; HEK293-CNG-TSHR cells (CNG channel as cAMP sensor), membrane potential dye, cAMP; 73,000 compounds, 0.48% hits; Potency, µM (titrated, usually from 57.1 µM), for the others: at the highest dose activation, usual class: activators; active = well fitted activation curve with a large enough effect in the main read-out, with a control signal flat, not every such curve was filed as active; inconclusive = small, poorly fitted or top-dose-only effect, or a change in a side signal; inactive = no such curve, though single readings can be large or run the other way; % of control where 0% means no effect;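 also: the control signal comes from parental cells without the receptor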
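HEK 293 cells stably expressing TSHR and a modified CNG channel, with CNG-only parental cells as counterscreen, were preloaded 60 min at room temperature with membrane potential dye containing 100 uM RO 20-1724. Compound exposure was 30 min, and depolarization was read as fluorescence at 590 nm.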
Casp1 inh: qHTS Assay for Allosteric/Competitive Inhibitors of Caspase-1; P29466; Caspase-1 enzyme, Ac-WEHD-AFC fluorogenic rate; 75,000 compounds, 0.03% hits; Potency, µM (series often up to 57.5 µM), for inactives: at the top dose activity change, negative = inhibition, hits mostly inhibitors; AID 900, 2007;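 also: plate controls were vehicle for no effect and no substrate for full effect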
* = called active by the depositor; i = inactive; ? = inconclusive; . = no result shown; ! = repeats disagree; [ ] = another dose, or the depositor's remark. A selection: hits, their analogues and other compounds. The true share with any hit is near 4%. Unless noted, calls follow the shape of the dose curve; as a rule, active = well fitted curve in the direction sought with a large enough effect; inconclusive = small, poorly fitted or top-dose-only effect, or another doubt; inactive = no such curve, though single readings can be large; an effect the other way counts as inactive or inconclusive. Potency is read from the fitted curve at half-maximal effect.

SMILES	HEK293 cAMP cs	Casp7 inh	PK Bst	GBA activity	TSHR ag	Casp1 inh
Cc1cc(C(=O)NCc2ccco2)cs1	?	-1%	.	.	?	0%
COc1ccc2c(-c3cccnc3)cc(=O)[nH]c2c1	-2%	6%	>57	8.9*	4%	0%
CCCNC(=O)OC[C@@H]1O[C@H](CCO/N=C(\C)CCN2CCc3nc(CC)c(CC)cc3C2)C=C[C@@H]1Oc1ccc(OC)cc1	6%[11.4 µM]	-2%[11.5 µM]	.	.	0%[11.4 µM]	2%[11.5 µM]
Cc1nc(N2CCN(c3ccccc3)CC2)c2c3c(sc2n1)CCC3	-3%	-1%	.	.	16µM*	0%
CO[C@@H]1/C=C\O[C@]2(C)Oc3c(C)c(O)c4c(O)c(c(CN5CCN(C)CC5)c(O)c4c3C2=O)NC(=O)/C(C)=C\C=C[C@@H](C)[C@@H](O)[C@H](C)[C@@H](O)[C@H](C)[C@H](OC(C)=O)[C@@H]1C	10%[11.4 µM]	-3%[11.5 µM]	.	.	-3%[11.4 µM]	-5%[11.5 µM]
CCN(CC)CCCNC(=O)c1ccc(-n2c(=O)c(=O)[nH]c3ccccc32)cc1	?	-2%	.	.	?	0%
Cc1nc(NC2CCCCC2)c2nc(-c3ccccc3)n(CCN(C)C)c2n1	10µM*	-1%	.	.	?	2%
COC(=O)[C@H](Cc1ccccc1)NC(=O)[C@]1(C)C[C@H]1[C@H](NC(=O)OCc1ccccc1)c1ccccc1	5µM*	-4%	.	.	?	0%
COC(=O)[C@@]1(Cc2ccccc2)[C@H]2c3cc(C(=O)N4CCCC4)n(Cc4ccc(OC)c(OC)c4)c3C[C@H]2CN1C(=O)c1ccccc1	3.2µM*	-7%	.	.	?	-4%
CCOC(=O)CSC1=C(C#N)C(c2ccccc2)C(C(C)=O)=C(C)N1 (stereo unspecified)	20%	-3%	>57	>77	-7%	-6%
O=C(O)C1(C(=O)O)CCN(S(=O)(=O)c2ccccc2)CC1	-1%[11.4 µM]	2%[11.5 µM]	.	.	6%[11.4 µM]	2%[11.5 µM]
CC(=O)c1ccc(OC2C=CC(C#Cc3ccc(Br)cc3)OC2CO)cc1 (stereo unspecified)	11%[11.4 µM]	0%[11.5 µM]	.	.	5%[11.4 µM]	-1%[11.5 µM]
O=C(Nc1ccc(N2CCOCC2)cc1)c1cnsn1	4%	0%	7.1*	>77	-1%	3%
CC1(C)Cc2c(sc3nc(SCC(=O)N4CCOCC4)nc(N)c23)CO1	?	-7%	>57	14*	?	-6%
COC(=O)C1=C(C)N(Cc2ccccc2)C2=C(C(=O)c3ccccc3)C(c3ccccc3)[C@@](O)(C(=O)OC)C(=O)N2C1c1ccccc1 (stereo partly specified)	2%[11.4 µM]	?	.	.	1%[11.4 µM]	?
Cc1ccccc1Cn1cc(S(=O)(=O)CC(=O)N2CCCCC2)c2ccccc21	32µM*	3%	>57	>77	?	-2%
COCCn1c(N)c(C(=O)NCC2CCCO2)c2nc3ccccc3nc21 (stereo unspecified)	.	.	>26	.	.	.
CCSc1nnc(-c2cccc(S(=O)(=O)N(CC)CC)c2)n1Cc1ccccc1	16µM*	-2%	>57	>77	?	-3%
COc1cccc(NC(=O)c2oc3ccccc3c2NC(=O)C(C)(C)C)c1	1µM*	-1%	>57	.	?	-2%
Nc1cc(S(=O)(=O)O)ccc1O	0%	-1%	.	.	0%	-2%
CC(=O)Nc1cccc(NC(=O)c2c(-c3c(Cl)cccc3Cl)noc2C)c1	-12%[11.4 µM]	-1%	.	.	2µM*	-1%
CC[C@H](C)[C@@H]1O[C@]2(CC[C@@H]1C)C[C@H]1C[C@H](CC=C(C)[C@@H](O[C@H]3C[C@H](OC)[C@H](O[C@H]4C[C@H](OC)[C@H](O)[C@H](C)O4)[C@H](C)O3)[C@@H](C)C=CC=C3CO[C@@H]4[C@@H](O)C(C)=C[C@H](C(=O)O1)[C@@]34O)O2	-10%	-6%	.	.	.	-3%
Nc1nc2c(c(=O)[nH]1)CN(CCCN1CCOCC1)CN2	3%[11.4 µM]	2%[11.5 µM]	.	.	-1%[11.4 µM]	1%[11.5 µM]
Cc1cc(-c2nnc3n2N=C(c2ccc(-c4ccccc4)cc2)CS3)n[nH]1	32µM*	-9%	.	i	?	-3%
CCOC(=O)CCN1C(=O)[C@H]2[C@H]3[C@H](O)[C@H](O)C/C(=N/OC[C@@H](O)COCc4ccco4)[C@H]3CC[C@@H]2C1=O	2%[11.4 µM]	0%[11.5 µM]	.	.	5%[11.4 µM]	-1%[11.5 µM]
SMILES	HEK293 cAMP cs	Casp7 inh	PK Bst	GBA activity	TSHR ag	Casp1 inh
CC(=O)c1c(C)[nH]c(C(=O)Nc2ccc(C)cn2)c1C	-6%	0%	4.4*	.	-4%	-9%
C[C@H]1C[C@H]2[C@H]3CCC4=CC(=O)C=C[C@@]4(C)[C@]3(F)[C@H](O)C[C@]2(C)[C@@]1(O)C(=O)COP(=O)(O)O	-1%[11.4 µM]	-10%[11.5 µM]	.	.	-1%[11.4 µM]	.
Cc1ccccc1-c1cc(Nc2ccc(F)cc2)ncn1	12%	-1%	.	.	-10%	-2%
O=C(NC1CC2CCCC(C1)N2C1CC1)NC12CC3CC(CC(C3)C1)C2 (stereo unspecified)	6%	6%	>57	10*	5%	2%
COCCn1c(N)c(C(=O)Nc2sc3c(c2C(=O)OC)CCCC3)c2nc3ccccc3nc21	3%	?	>57	7.6*	-22%	.
N#Cc1nc(COc2ccc(F)cc2)oc1N1CCCC1	?	2%	>57	>77	?	-4%
Nc1ncnc2c1ncn2[C@H]1O[C@@H](C(=O)OCCO)[C@@H](O)[C@H]1O	0%[11.4 µM]	2%[11.5 µM]	.	.	14%[11.4 µM]	-2%[11.5 µM]
O=C(OCc1c(Cl)cccc1Cl)c1ccccn1	?	-1%	3.8*	>77	?	2%
Cc1cc(NC(=O)c2cccc(C(=O)Nc3cc(C)on3)n2)no1	4%	0%	>57	>77	2%	0%
CCN(Cc1ccccc1)C(c1ccccn1)c1nnnn1C(C)(C)CC (stereo unspecified)	5µM*	5%	>57	>77	?	-3%
Cc1nc2ncnn2c(C)c1Cc1ccc(Cl)cc1F	27%	0%	.	.	25µM*	0%
CCOC(=O)C1CCN(c2c(NCc3ccc(C(=O)O)cc3)c(=O)c2=O)CC1	2%	0%	.	.	6%	1%
O=C(O)CSc1cc(-c2ccccc2)nc2ccccc12	16%[11.4 µM]	-2%[11.5 µM]	.	.	2%[11.4 µM]	-2%[11.5 µM]
COC(=O)c1cccc(NC(=O)c2ccc(S(=O)(=O)N3CCN(C)CC3)cc2)c1	4%	2%	>57	?	-2%	-1%
Nc1c2c(nc3ccccc13)CCC[C@H]2O	-18%	1%	.	.	.	4%
CCOC(=O)c1c(NC(=O)Cn2c(C)nc3ccccc32)sc2c1CCC2	23%	-6%	>57	>77	25µM*	-5%
CCC(Oc1ccccc1)C(=O)Nc1nnc(C)s1 (stereo unspecified)	5%	1%	>57	>77	-6%	-1%
C[C@@H](C(=O)Nc1ccc2ccccc2c1)[C@H]1C[C@]1(C)[C@H](NC(=O)c1cnccn1)c1ccccc1	16µM*	-4%	.	.	?	-4%
O=C(Cc1ccc2cccnc2c1)c1ccc(O)cc1O	-7%	-1%	6*	>77	-3%	0%
CCC(C)(C(=O)NC1CCCC1)N(Cc1cccs1)C(C)=O (stereo unspecified)	16%	-9%	>57	>77	9%	-11%
O=C(Nc1nc(-c2ccccc2)cs1)c1cccs1	?	-4%	.	.	?	-4%
COc1ccc(N2CCN(C(=O)CSc3nnc(C)c(=O)[nH]3)CC2)cc1	1.3µM*	0%	>57	>77	?	0%

Screening data: PubChem, National Center for Advancing Translational Sciences (NCATS)
